Screens deposited in PubChem BioAssay by SRMLSC.
Fluor 339 460: intrinsic fluorescence of library compounds, ex339/em460 – biochemical, MLSMR library, data from DPM-DC assay, artefact control, profiling panel. compound autofluorescence, ex339/em460 nm, NADH buffer; hits give high values; 1 = no-compound wells, NADH background. fluorescence fold increase at 10 µM. hit rate 5.5% among 65,000. AID 709;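 active means at 10 µM, mean starting fluorescence two-fold or more over control wells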;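 further: signal is the first read of a kinetic run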
DPM-DC inhibit: S. pneumoniae DPM-DC inhibition | hit rate 0.49% among 65,000 | AID 556 | purified DPM-DC, PK/LDH coupled NADH fluorescence | calls only at 10 µM;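 active means the 320 compounds with the highest percent inhibition in the single-dose primary screen, excluding strongly autofluorescent ones, cut at about 32% in these data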;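 further: kinetic rate of NADH fluorescence loss reporting ADP formed by the decarboxylase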
PMK inhibit: blocks S. pneumoniae phosphomevalonate kinase. purified PMK, PK/LDH-coupled NADH absorbance 340 nm. inhibition, % at 10 µM. hit rate 0.49% among 65,000;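 active means top-ranked compounds by inhibition in the single 10 µM screen, taking a fixed number of the strongest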;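 further: 0% = full reaction with DMSO carrier and 100% = background rate without enzyme reaction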
NADH enzymes: blocks coupling enzymes of NAD/NADH assays | coupled PK/LDH NADH assays, four targets | IC50, µM (titrated, usually from 10 µM), inactives show at the top dose inhibition | AID 774 | hit rate 0.02% among 65,000;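 active means single-dose screening hits from any of four coupled enzyme assays that gave an IC50 when retested across doses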;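 further: the DPM-DC format reads NADH fluorescence rather than 340 nm absorbance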
Abs 340nm: absorbance at 340 nm | compound absorbance at 340 nm, fold over control | fold change at 10 µM | 65,000 tested, under 10 active;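 active means at 10 µM dose, initial 340 nm absorbance at least 2 fold that of control wells; inactive means change under 2 fold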;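 further: initial absorbance extrapolated from kinetic A340 decline of NADH oxidation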
MK inhibit: S. pneumoniae mevalonate kinase inhibition; inhibition, % at 10 µM; hit rate 0.48% among 65,000; purified MK, PK/LDH-coupled NADH absorbance 340 nm;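 active means ranked among the strongest by inhibition in the single 10 µM screen, a fixed top-ranked set picked for dose follow-up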
* marks the source's active call; other numbers are inactive results. An excerpt weighted towards active compounds, which were near 6.8% of everything screened.

OCCCCNc1cccc2ccccc12 was read as Fluor 339 460 3.7*, PMK inhibit 10, NADH enzymes 9%, Abs 340nm 0.99 and MK inhibit 8.
Screening CN(C(=O)c1ccncc1)c1nnc(-c2ccncc2)s1 returned Fluor 339 460 3.6*, PMK inhibit 9, NADH enzymes 8%, Abs 340nm 0.98 and MK inhibit 7.
`CC(C)(C)CC(=O)Nc1nnc(-c2cccs2)s1` gave Fluor 339 460 1.3, DPM-DC inhibit active, PMK inhibit 14, NADH enzymes 17%, Abs 340nm 1.1 and MK inhibit 0.
Screening Cc1ccc(NC(=O)c2ocnc2C)cc1Cl returned Fluor 339 460 0.97, DPM-DC inhibit inactive, PMK inhibit 13, NADH enzymes 7%, Abs 340nm 0.99 and MK inhibit 3.
`O=C(c1ccco1)N1CCN(Cc2ccccc2C(F)(F)F)CC1` gave Fluor 339 460 1.1, DPM-DC inhibit inactive, PMK inhibit 0, NADH enzymes 16%, Abs 340nm 1 and MK inhibit 48*.
Screening Cc1cc(C)c2c(n1)nn1c(NCCCN3CCOCC3)cc(C)nc21 returned Fluor 339 460 3*, PMK inhibit 5, NADH enzymes 3%, Abs 340nm 1 and MK inhibit 4.
Screening CCC(=O)N(Cc1cc2cc(C)c(C)cc2[nH]c1=O)C1CCCCC1 returned Fluor 339 460 1.1, DPM-DC inhibit inactive, PMK inhibit 13, NADH enzymes 7%, Abs 340nm 0.98 and MK inhibit 8.
`Cc1cc(C)nc(Nc2nc(C)c3cc4c(cc3n2)OCO4)n1` gave Fluor 339 460 3.5*, PMK inhibit 16, NADH enzymes 13%, Abs 340nm 1.1 and MK inhibit 9.
`COc1ccc(-c2oc3ncnc(NCCN4CCOCC4)c3c2-c2ccc(OC)cc2)cc1` gave Fluor 339 460 3.8*, PMK inhibit 8, NADH enzymes 9%, Abs 340nm 1.1 and MK inhibit 9.
For Cc1cc(NCCCn2ccnc2)n2c(nc3ccccc32)c1C#N the results were Fluor 339 460 3.4*, PMK inhibit 1, NADH enzymes 1%, Abs 340nm 1 and MK inhibit 4.
`CC(NC(=O)Nc1ccccc1O)(C(F)(F)F)C(F)(F)F` gave Fluor 339 460 2.6*, DPM-DC inhibit inactive, PMK inhibit 3, NADH enzymes 3%, Abs 340nm 1 and MK inhibit 5.
Cc1cc(NC(=O)CSc2cn(CCNC(=O)c3ccc(F)cc3)c3ccccc23)no1 was read as Fluor 339 460 1.1, DPM-DC inhibit inactive, PMK inhibit 4, NADH enzymes 3%, Abs 340nm 0.99 and MK inhibit 5.
For COc1ccc(-c2oc3ncn(CCN4CCOCC4)c(=N)c3c2-c2ccc(OC)cc2)cc1 the results were Fluor 339 460 1.5, DPM-DC inhibit inactive, PMK inhibit 16, NADH enzymes 6%, Abs 340nm 1.1 and MK inhibit 10.
For Cc1ccc(-c2cc(C(=O)N3CCOCC3)c3ccccc3n2)cc1 the results were Fluor 339 460 2.1*, PMK inhibit 1, NADH enzymes 1%, Abs 340nm 1.1 and MK inhibit 0.
O=C(Nc1ccc2oc(-c3ccccc3Cl)nc2c1)c1cncc(Br)c1 was read as Fluor 339 460 1.4, DPM-DC inhibit inactive, PMK inhibit 11, NADH enzymes 4%, Abs 340nm 1 and MK inhibit 0.
Cc1ccc(NC(=O)c2cnc3scc(C)n3c2=O)c(C)c1 was read as Fluor 339 460 1.8, DPM-DC inhibit inactive, PMK inhibit 9, NADH enzymes 8%, Abs 340nm 1.1 and MK inhibit 4.
CN1CCN(Cc2c(O)ccc3c(-c4ccccc4)cc(=O)oc23)CC1 was read as Fluor 339 460 1.4, DPM-DC inhibit inactive, PMK inhibit 4, NADH enzymes 2%, Abs 340nm 1.1 and MK inhibit 3.
